# Data taken from PubChem BioAssay AID1671192 (National Center for Advancing Translational Sciences (NCATS), 2021).
# Records with an inconclusive call do not appear. Activity calls are given as the source filed them. The call rests on the fitted dose curve; in most records, active means well fitted curve in the direction sought with a large enough effect; inconclusive means small, poorly fitted or top-dose-only effect, or another doubt; inactive means no such curve, though single readings can be large or run the other way.
# Molecular target: Polyunsaturated fatty acid lipoxygenase ALOX15 (Homo sapiens) (UniProt P16050)
# Sequence (P16050 whole entry, looked up): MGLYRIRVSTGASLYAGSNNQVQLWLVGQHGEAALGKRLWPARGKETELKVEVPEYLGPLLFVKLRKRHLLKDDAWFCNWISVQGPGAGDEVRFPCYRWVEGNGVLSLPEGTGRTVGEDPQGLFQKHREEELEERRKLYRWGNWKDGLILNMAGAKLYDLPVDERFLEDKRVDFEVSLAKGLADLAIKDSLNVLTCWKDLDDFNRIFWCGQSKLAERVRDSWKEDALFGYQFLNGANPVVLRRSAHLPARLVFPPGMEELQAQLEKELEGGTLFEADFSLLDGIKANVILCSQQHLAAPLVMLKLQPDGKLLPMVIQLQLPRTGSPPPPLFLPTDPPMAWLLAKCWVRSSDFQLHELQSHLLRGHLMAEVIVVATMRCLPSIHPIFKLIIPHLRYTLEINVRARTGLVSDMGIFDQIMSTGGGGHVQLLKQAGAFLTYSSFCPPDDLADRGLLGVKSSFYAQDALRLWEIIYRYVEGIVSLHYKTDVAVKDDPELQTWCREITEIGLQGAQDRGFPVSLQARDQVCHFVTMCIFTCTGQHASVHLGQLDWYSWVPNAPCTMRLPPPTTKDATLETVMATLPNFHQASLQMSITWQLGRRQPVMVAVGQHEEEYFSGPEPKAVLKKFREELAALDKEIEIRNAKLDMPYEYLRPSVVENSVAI
# Test: Counterscreen qHTS for inhibitors of human arachidonate 12S-lipoxygenase (ALOX12): ALOX15 Assay
# Details: purified ALOX15 enzyme activity; series mostly up to 110 µM
# Outline: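 Purified human ALOX15 (15hLO-1) at 40 nM in 25 mM HEPES, 0.01% Triton X-100, pH 7.5, preincubated with compound 15 min at RT. Then 50 uM arachidonic acid for 30 min; hydroperoxide detected by Fe-xylenol orange as the 573/405 nm absorbance ratio.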
row,SMILES,outcome
1,O=C(c1ccc(Cl)cc1)N1CC2(CCCN(Cc3ccc(Cl)cc3)C2)Cc2ccccc21 (stereo not drawn),inactive
2,O=C(N1CCCC1)N1CCCC(c2nnc3n2CCNC3)C1 (stereo not drawn),inactive
3,FC(F)(F)c1ccc(N2C3CCC2CN(Cc2cccs2)C3)cc1,inactive
4,C[S+](=O)([O-])N1Cc2ccccc2CC2(CCCN2CC2CCNCC2)C1 (stereo not drawn),inactive
5,CCc1nc2c(c(-c3ccc(OC)cc3)n1)CCN(Cc1ccc(OC)cc1)CC2,inactive
6,CCOc1ccc(CN2CCC3(Cc4ccccc4CNC3=O)C2)cc1 (stereo not drawn),inactive
7,Cc1cc(C(=O)N2CCOCC2)c2c(C3CCNCC3)noc2n1,inactive
8,C[S+](=O)([O-])N1Cc2ccccc2OC2(CCN(C(=O)c3ccc(N)nc3)CC2)C1,inactive
9,NCC(=O)N1Cc2ccccc2CC12CCCN(C(=O)c1ccccc1)C2 (stereo not drawn),inactive
10,O=C(c1ccccc1)N1CCCC2(CC(c3cccnc3)=NO2)C1 (stereo not drawn),inactive
11,Cn1nc(C2CCCN2)c2c(C(=O)NCc3cccs3)cc(C3CC3)nc21 (stereo not drawn),inactive
12,COc1ccc(-c2nc(C3CC3)nc3c2CCN(C(=O)c2ccc(C(F)(F)F)cc2)CC3)cc1,inactive
13,Cc1cc(Cl)ccc1NC1CN(C(=O)OC(C)(C)C)C1,inactive
14,COc1cccc(N2C(=O)NC(=NC3CCCC3)C23CCN(CC2CC2)C3)c1 (stereo not drawn),inactive
15,COc1ccc(C(=O)N2CCc3nc(C4CC4)nc(-c4ccc(Cl)cc4)c3C2)cc1,inactive
16,COc1ccc(N2CC3CCC(C2)N3C(C)=O)cc1,inactive
17,O=C(c1cc(C2CC2)nc2onc(C3CCNCC3)c12)N1CCCCC1,inactive
18,COc1ccc(-c2nc(C3CC3)nc3c2CN(C(=O)c2ccccc2F)CC3)cc1,inactive
